Screens (PubChem)
Compounds with a hit are over-represented: about 2.1% of the library has one in this group of screens.
HNF4A DNA FP: change in binding of human HNF4 alpha to DNA; P41235; HNF4a-FITC DNA binding, fluorescence polarization, 1 h; activity change, % at 10 µM; hit rate 0.3% among 360,000; AID 1224865; in the data active = activity change above about 30%, passing the limit was not always enough
Target sequence (P41235 whole entry, looked up): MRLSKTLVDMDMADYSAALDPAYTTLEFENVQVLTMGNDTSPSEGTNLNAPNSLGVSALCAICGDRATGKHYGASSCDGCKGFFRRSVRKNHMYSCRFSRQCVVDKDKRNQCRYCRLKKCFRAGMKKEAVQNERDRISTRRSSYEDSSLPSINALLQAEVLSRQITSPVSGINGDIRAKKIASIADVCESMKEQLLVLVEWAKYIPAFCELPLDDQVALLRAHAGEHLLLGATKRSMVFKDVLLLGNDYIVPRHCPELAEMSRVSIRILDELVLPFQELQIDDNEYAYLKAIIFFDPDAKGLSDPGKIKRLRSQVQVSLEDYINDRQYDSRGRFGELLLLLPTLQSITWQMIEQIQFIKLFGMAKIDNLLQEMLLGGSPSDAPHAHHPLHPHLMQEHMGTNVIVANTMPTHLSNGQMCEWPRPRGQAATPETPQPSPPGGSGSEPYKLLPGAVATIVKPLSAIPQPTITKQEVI
TPT1 inh: blocks Candida albicans tRNA 2'-phosphotransferase. recombinant caTPT1, FP RNA substrate dephosphorylation. inhibition, % at 5 µM. hit rate 0.81% among 300,000;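 active = inhibition above the mean of all tested compounds plus 3 SD, set per screening campaign, cut at about 24% in these data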
Myeloid diff 2: myeloid differentiation induction | calls only at 10 µM | ER-HoxA9 myeloid progenitors, lysozyme-GFP differentiation, flow cytometry | hit rate 1% among 360,000;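 active = normalized GFP-positive differentiation at or above the plate's own cutoff, the solvent-only control mean plus 3 SD; inconclusive = no clear call, values can overlap the other calls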;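 also: cells exposed to compound for four days before flow analysis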
Rpn11 block: blocks the human proteasome subunit Rpn11; human 26S proteasome, Ub4-pepOG fluorescence polarization; 20S core pre-blocked with epoxomicin; hit rate 0.59% among 360,000; inhibition, % at 20 µM; AID 588493;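 active = inhibition at 20 µM, scaled to each plate's controls, above about 33%, limit read from the data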
A number is an active result; 0 = inactive; ? = inconclusive; - = no result shown; + = active, no number; ! = not confirmed by another sample.

SMILES | HNF4A DNA FP | TPT1 inh | Myeloid diff 2 | Rpn11 block
COc1ccc(Cc2nnc(NC(=O)c3ccc(F)cc3)s2)cc1OC | 0 | 0 | 0 | 0
CC(C)C1C(=O)CC(c2ccccc2)NC1c1ccccc1 (configuration not stated) | 38 | 0 | 0 | 0
CN(C)C(CNC(=O)c1ccc(C(=O)c2ccccc2)cc1)c1ccccc1 (configuration not stated) | 0 | 0 | 0 | 0
Cc1ccccc1-c1nnn(CC(=O)Nc2ccc3c(c2)OCO3)n1 | 0 | 0 | 0 | 0
COc1ccc(C(=O)CC(=O)c2ccc(OC)cc2)cc1 | 0 | 0 | 0 | 0
Clc1cccc(Nc2nc(-c3ccncc3)nc3ccccc23)c1 | 0 | 0 | 0 | 0
CN1/C(=C/C=C(C#N)C#N)C=Cc2ccccc21 | 0 | 0 | + | -
COc1ccc(-c2sc3cc4c(cc3c2-c2ccc(OCCN3CCCCC3)cc2)OCO4)cc1 | 0 | - | + | 0
C/C(Cl)=C/Cn1c(N2CCCC2)nc2c1c(=O)n(C)c(=O)n2C | 0 | 0 | + | 0
COc1ccc(N2C(=O)C(=O)/C(=C(/O)c3ccc(C)cc3)C2c2cccnc2)cc1 (configuration not stated) | 0 | 0 | + | 0
CCOc1ccc(N=Nc2ccc(O)c3ncccc23)cc1 | 0 | - | - | 0
O=C(CC1SC(N2CCOCC2)=NC1=O)Nc1cc([N+](=O)[O-])ccc1Cl (configuration not stated) | 0 | 0 | 0 | 0
Cc1cnc(CNC(=O)c2ccc(OC3CCN(C(=O)C4CC4)CC3)cc2)cn1 | 40 | 0 | 0 | 0
O=C(C[n+]1ccc(CCSc2ccc(F)cc2)cc1)c1ccccc1 | 0 | 0 | 0 | 82.4
CN(C)C(CNC(=O)c1ccc(-c2ccccc2)cc1)c1ccccc1 (configuration not stated) | 0 | 0 | + | 0
C/C(=N/NC(=O)CNc1ccc(C)cc1)c1ccc(Cl)cc1 | 0 | 0 | 0 | 0
Cc1ccc(CNS(=O)(=O)c2ccc(C)s2)cc1 | 0 | 0 | 0 | 0
CC(=O)c1ccc(NC(=O)c2cn(-c3ccccc3)nc2-c2ccncc2)cc1 | 0 | 0 | 0 | 0
O=C(NCc1cc(C(F)(F)F)ccc1Cl)c1cccc2c1C(=O)c1ccc(N3CCC(N4CCCCC4)CC3)cc1S2(=O)=O | 140 | - | + | -
CC(=O)N1c2ccccc2Oc2cc3ccccc3cc21 | 0 | 0 | 0 | 0
O=S1(=O)CC2SC(=S)N(c3ccccc3)C2C1 (configuration not stated) | 0 | 0 | 0 | 0
O=C(CCC1CCCCC1)NC1CCCCC1 | 0 | - | 0 | 0
CC(C)c1nc(SCC(=O)NC2CCCC2)c2ccccc2n1 | 0 | 0 | + | 0
CC(C)=CCN1CCN(Cc2cc(C(C)C)n[nH]2)CC1CCO (configuration not stated) | 0 | 0 | + | 0
Cc1ccc(N=C(N)N=C(N)N)cc1 | 0 | 0 | + | 0
SMILES | HNF4A DNA FP | TPT1 inh | Myeloid diff 2 | Rpn11 block
CCc1nc2ccc(C(=O)NCC3CCCCC3)cn2c1N(CCC(C)C)CCN(C)C | 0 | - | 0 | 0
Cc1cc(Cl)cc(C)c1OCCCCn1ccnc1 | 0 | 0 | 0 | 0
Cc1ccc(/C=N/NC(=O)c2cccc(NC(=O)c3ccccc3Cl)c2)o1 | 0 | 0 | + | 0
COCc1c(C(=O)NCC(c2ccco2)N2CCCC2)oc2ccccc12 (configuration not stated) | 0 | - | 0 | 0
COc1ccccc1-c1cc(NC=O)c2ncc(-c3cccc(C(F)(F)F)c3)n2c1 | 0 | - | 0 | 0
CN1CCN(C(=O)CSc2nc(-c3cccs3)ccc2C#N)CC1 | 0 | 0 | + | 0
COC(=O)C(/C=N/OCc1ccc([N+](=O)[O-])cc1)NC(=O)c1cccc(Cl)c1 (configuration not stated) | 0 | 0 | 0 | 0
CC(=O)c1ccc(NC(=O)CSc2nc(C3CC3)nc3ccccc23)cc1 | 0 | 0 | 0 | 0
Cc1ccc(N(C(=O)Cn2nnc(-c3ccccc3F)n2)C(C(=O)NC2CCCC2)c2ccncc2)cc1 (configuration not stated) | 0 | 0 | 0 | 0
Cc1ccc(C(=O)NNC(=O)CCC(=O)NCc2ccccc2)cc1Br | 0 | - | + | 0
COC(=O)c1c(C)[nH]c(C)c1C(=O)c1ccccc1Cc1ccccc1 | 0 | 0 | + | 0
CC(C)(C)Nc1nc2nonc2nc1NC(C)(C)C | 0 | 0 | + | 0
COc1ccc(NC(=O)CSc2nc(C3CC3)nc3ccccc23)cc1 | 0 | 0 | + | 0
CCN=c1scc(-c2ccccc2)n1/N=C/c1ccccn1 | 0 | 0 | + | 0
C[C@@H]1O[C@@H](OCCC(=O)O)[C@H](O)C[C@H]1O | 0 | - | 0 | 0
Cc1ccc(C)c(S(=O)(=O)N2CCN(CC(=O)NC(=O)NCc3ccco3)CC2)c1 | 0 | 0 | 0 | 0
C/C(Cc1ccccc1)=N\NC(=O)CNC(=O)c1ccccc1 | 0 | 0 | 0 | 0
Fc1cccc(-c2cncc(N3CCN(CCN4CCCC4)CC3)n2)c1 | 0 | - | 0 | 0
Cc1cc(C)c(S(=O)(=O)Nc2nnc(CC(C)C)s2)c(C)c1 | 0 | 0 | 0 | 0
CCCn1c(NC(=O)c2ccco2)nc2ccccc21 | 0 | 0 | 0 | 0
Cc1ccc(S(=O)(=O)Nc2cc(Cl)c(O)cc2C)cc1 | 0 | 0 | 0 | 0
C=CC(=O)Nc1cccc(Oc2ccnc3[nH]ccc23)c1 | 0 | - | 0 | 95
CCOc1ccc(N(CC(=O)N2CCc3ccccc32)S(=O)(=O)c2c(C)noc2C)cc1 | 0 | 0 | + | 0
COc1ccccc1N1C(N)=NC(N)=NC1(C)C | 0 | 0 | +! | 0
COC(=O)C[C@@H]1OC[C@H](C(C)C)N1S(=O)(=O)c1ccc(C)cc1 | 0 | - | 0 | -
SMILES | HNF4A DNA FP | TPT1 inh | Myeloid diff 2 | Rpn11 block
Cc1cc(Cl)ccc1NC(=O)CSc1nnc(Cc2cccs2)n1Cc1ccco1 | 41.8 | 0 | 0 | 0
Cc1cccc2c3c([nH]c12)CCNC3 | 0 | 0 | 0 | 0
COc1ccc(-c2c(C#Cc3ccsc3)c3cc(-c4cccc5[nH]ccc45)ccc3n2C)cc1 | 0 | - | 0 | 0
CCOC(=O)Cc1csc(NC(=O)C2CCCN(S(=O)(=O)c3cnc[nH]3)C2)n1 (configuration not stated) | 0 | 0 | 0 | 0
N#C/C(C(=O)NCc1ccccc1)=C1/N=C(NC(=O)c2cccs2)c2ccccc21 | 0 | 0 | + | 0
COc1cccc(/C=N/NC(=O)c2ccc(N3CCCC3=O)cc2)c1 | 0 | 0 | ? | 0
COc1cc2c(cc1OC)CN(CC(=O)Nc1ccc(F)cc1)C(C(=O)O)C2 (configuration not stated) | 0 | 0 | 0 | 0
CCOC(=O)c1c(C)[nH]c(C)c1C(=O)COC(=O)/C=C/c1cccc(Cl)c1 | 0 | 0 | 0 | 0
COc1ccc(-c2csc3nc(-c4ccc(C)cc4)oc(=O)c23)cc1OC | 48 | 0 | 0 | 0
CCOc1ccc(NC(=O)COC(=O)CN2CCCCCC2=O)cc1 | 0 | - | 0 | 0
